110 compounds from PubChem BioAssay AID623911 (Vanderbilt High Throughput Screening Facility, 2012) can be followed below.

Out of some 2,100 compounds screened, about 770 (37%) were called active. The list shows a part of the results. Unmarked numbers belong to inactive results.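 The calls were made as follows: active = by-eye trace score of 1 for enhancers or -1 for inhibitors, so actives lie on both sides (some results past the limit were not filed as active); inactive = score 0, or 3 fluorescent, or 4 baseline rise.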

G protein-activated inward rectifier potassium channel 2 (Homo sapiens) + G protein-activated inward rectifier potassium channel 1 (Homo sapiens), sequence (P48051 whole entry, looked up): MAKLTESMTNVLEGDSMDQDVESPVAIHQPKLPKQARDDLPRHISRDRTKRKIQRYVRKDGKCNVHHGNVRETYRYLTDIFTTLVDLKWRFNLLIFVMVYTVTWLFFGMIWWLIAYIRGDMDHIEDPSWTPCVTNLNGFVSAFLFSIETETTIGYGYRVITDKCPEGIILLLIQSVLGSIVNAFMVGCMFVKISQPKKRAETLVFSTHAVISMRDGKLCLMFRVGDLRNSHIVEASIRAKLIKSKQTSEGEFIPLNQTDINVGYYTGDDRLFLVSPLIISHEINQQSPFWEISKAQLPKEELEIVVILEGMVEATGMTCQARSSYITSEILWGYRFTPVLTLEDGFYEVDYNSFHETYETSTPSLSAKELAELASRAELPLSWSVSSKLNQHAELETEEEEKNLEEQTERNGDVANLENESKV
G protein-activated inward rectifier potassium channel 2 (Homo sapiens) + G protein-activated inward rectifier potassium channel 1 (Homo sapiens), sequence (P48549 whole entry, looked up): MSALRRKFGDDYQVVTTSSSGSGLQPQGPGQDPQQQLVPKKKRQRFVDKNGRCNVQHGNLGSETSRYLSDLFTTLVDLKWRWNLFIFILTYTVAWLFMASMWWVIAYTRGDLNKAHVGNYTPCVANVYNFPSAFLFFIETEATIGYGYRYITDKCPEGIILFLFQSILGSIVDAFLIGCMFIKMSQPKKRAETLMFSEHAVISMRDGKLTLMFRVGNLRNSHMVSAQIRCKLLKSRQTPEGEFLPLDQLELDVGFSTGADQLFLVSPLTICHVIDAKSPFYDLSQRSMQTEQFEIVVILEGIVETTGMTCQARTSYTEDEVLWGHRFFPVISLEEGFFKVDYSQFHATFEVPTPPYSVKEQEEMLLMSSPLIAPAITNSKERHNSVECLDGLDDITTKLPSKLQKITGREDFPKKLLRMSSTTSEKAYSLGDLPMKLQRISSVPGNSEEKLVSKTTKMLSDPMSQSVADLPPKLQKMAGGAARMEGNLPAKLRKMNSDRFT

This assay addresses G protein-activated inward rectifier potassium channel 2 (Homo sapiens) + G protein-activated inward rectifier potassium channel 1 (Homo sapiens) (UniProt P48051+P48549). Put plainly: GIRK1/2 thallium flux modulators, retest, confirmation, cell-based, HEK293 rmGlu8/hGIRK1/2, FluoZin-2 (AID 623911). Particulars: HEK293 rmGlu8/hGIRK1/2, thallium flux FluoZin-2; actives lie on both sides; glutamate co-added at its EC20 level.
As to `COc1ccc(C)cc1S(=O)(=O)Nc1cccc(Cl)c1Cl`, the manual score was 0.
For `Cc1ccc(/C=N/n2c(COc3ccccc3)n[nH]c2=S)s1` the value was 0; for `O=C(NC(=S)Nc1ccccc1N1CCCC1)c1ccc([N+](=O)[O-])cc1`, 1 (active); for `CN(C)CCNc1nc2c(c(=O)[nH]c(=O)n2C)n1CCCc1ccccc1`, 0.
For `O=C(CN1CCCCC1)Nc1cccc(Oc2ccccc2)c1` the value was 0.
In the case of `C/C(CC(C)(C)C1CCCCC1)=N\NC(N)=S`, the manual score is 0.
For `Cc1ccc(C(=O)CC(=O)COc2ccc(Cl)cc2C)cc1` the value was 1 (active).
With `CCCCOC(=S)NC(=O)c1sc2ccccc2c1Cl`, the manual score was 1 (active).
For `COc1ccc(Cl)cc1C(=O)CSc1nnnn1C1CCCC1` the value was 0; for `O=c1cc(CN2CCOCC2)nc(C2CC2)[nH]1`, 0; for `COc1ccc(C(=S)Nc2ccc(N(C)C)cc2)cc1`, 0.
For `CC1CCCN(S(=O)(=O)c2ccc(C(=O)Nc3nnc(-c4ccccc4Cl)o3)cc2)C1` (stereo not given) the value was 1 (active); for `COC(=O)c1cc(NC(=O)c2ccoc2C)cc(C(=O)OC)c1`, 0.
For `N#Cc1nc(COc2ccccc2)oc1N1CCN(c2cccc(Cl)c2)CC1` the value was 0; for `CCCCn1c(N)c(C(=S)NC(=O)CC(C)(C)C)c(=O)n(C)c1=O`, 1 (active); for `CCN1CCN(CCCOc2ccc(-c3ccccc3)cc2)CC1`, -1 (active).
In the case of `CCC(=O)N1CCN(c2ccccc2NC(=O)COc2cccc(C)c2)CC1`, the manual score is -1 (active).
For `CCCCSc1nc(N)c(NC(=O)c2ccco2)c(=O)[nH]1` the value was 0; for `CNC(=S)N=Nc1c(O)[nH]c2ccc(C(C)C)cc12`, 0; for `Cc1cccc(S(=O)(=O)Nc2cccc3c2C(=O)c2ccccc2-3)c1`, 0.
For `CCn1c(SCC(=O)c2cc(C)n(CC3CCCO3)c2C)nc2ccccc21` (stereo not given) the value was -1 (active); for `Cc1ccc(OCC(=O)N/N=C/c2cccn2C)cc1`, 0.
For `O=C(COC(=O)C1CC(=O)N(Cc2ccccc2)C1)Nc1ccc2c(c1)OCO2` (stereo not given) the value was 0; for `CC(C)OCCCn1c(=S)[nH]c2cc3c(cc2c1=O)OCO3`, 1 (active).
Turning to `CCCn1c(=N)n(CC(O)COc2cccc(C)c2)c2ccccc21` (stereo not given), the manual score was -1 (active).
For `O=C(c1ccc2nccnc2c1)N1CCN(Cc2ccc3c(c2)OCO3)CC1` the value was 1 (active).
`O=C(C1CCN(c2ncnc3c2sc2cccc(F)c23)CC1)N1CCOCC1`: the manual score is 0.
For `COc1ccccc1/C=C/C(=O)NC(=S)N(C)C1CCCCC1` the value was 1 (active).
For `CN1C2C=C3C(C#N)=C(N)C(C#N)(C#N)[C@@H](c4ccsc4)[C@@H]3C1CC2` (stereo not given in full), the manual score was -0.5.
For `COc1ccc(/C=C/C(=O)c2cc(Br)ccc(=O)c2O)cc1` the value was 1 (active).
For `Cc1cccc(C(=O)NC(=S)NNC(=O)c2ccc(Cl)cc2)c1` the value was 1 (active).
For `Cc1ccc(-c2cc(-c3n[nH]c(=S)o3)c3ccccc3n2)cc1` the value was 0.
For the compound `CCOC(=O)C1CCCN(c2nc(C)nc3c2oc2ccccc23)C1` (stereo not given), the manual score is -1 (active).
Regarding `COc1ccc(/C=C2\C(=O)NC(=S)N2C(=O)c2ccc(F)cc2)cc1`, the manual score was 0.
For `COc1ccc(NC(=O)C(=O)NNC(=O)c2cccs2)c(OC)c1` the value was 1 (active).
For `Cn1c(-c2sc3ccccc3c2Cl)n[nH]c1=S`, the manual score was 0.
With `CCCCn1c(SCC(=O)Nc2ccc(OC)cc2)nc2ccc(N3CCOCC3)cc2c1=O`, the manual score was 0.
For `CCOC(=O)c1c(CNCCN(CC)CC)n(C)c2cc(Br)c(OC)cc12` the value was -1 (active).
As for `CCNC(=S)N/N=C/c1c(Cl)cccc1Cl`, the manual score is 0.5.
For `CCOC(=O)c1sc(NC(=S)NC(=O)c2ccco2)nc1C` the value was 1 (active); for `CC(C)C(=O)OCC(=O)Nc1ccc(N=Nc2ccccc2)cc1`, 0; for `O=C(NC(=S)Nc1cc(C(F)(F)F)ccc1Cl)c1ccccc1`, 0.
In the case of `O=C(CSc1ccc2ccccc2c1Br)Nc1cccc(S(=O)(=O)NC2=NCCCCC2)c1`, the manual score was 0.
For `O=C(NC(=S)Nc1ccccc1)c1cc(-c2ccccc2)nc2ccccc12` the value was 0; for `CCn1c(NC(=S)Nc2ccccc2)nc2ccccc21`, 0.
With `CCOC(=S)NC(=O)c1sc2ccccc2c1Cl`, the manual score is 1 (active).
For `Cc1ccc(Cn2c(SCC(=O)NCC3CCCO3)nc3c(sc4ccccc43)c2=O)cc1` (stereo not given) the value was 0.5.
For `Cc1ccc(S(=O)(=O)n2cnc3cc([N+](=O)[O-])ccc32)cc1C` the value was 0.
For the compound `O=C(O/N=C\c1ccc(N2CCCCC2)c([N+](=O)[O-])c1)c1c(F)cccc1F`, the manual score was 0.
For `COc1ccc(NC(=O)CSc2nnc(-c3ccccn3)n2Cc2ccco2)cc1OC` the value was 0; for `O=C(NNc1nc2ccccc2nc1C(F)(F)F)c1ccccc1`, 1 (active); for `CCOC(=O)c1c(NC(=O)C2C3C=CC(C3)C2C(=O)O)sc2c1CCC(CC)C2` (stereo not given), 0.
As for `CN1CCN(S(=O)(=O)c2cccc(S(=O)(=O)c3cccc(S(=O)(=O)N4CCN(C)CC4)c3)c2)CC1`, the manual score is 0.
In the case of `O=C(COc1c(Br)cc(Br)c2cccnc12)N1CCc2ccccc2C1`, the manual score is 0.
For `Cc1ccc(OCC(O)Cn2c(=N)n(CCN3CCCCC3)c3ccccc32)cc1` (stereo not given) the value was -1 (active); for `Cc1oncc1C(=S)Nc1ccccc1`, 0; for `CCN1c2ccccc2-c2nc3ccccc3n2C1c1ccco1` (stereo not given), 0.
For `COC(=O)c1ccccc1NC(=O)Nc1cnccn1` the value was 0.5.
For `C1CCC2(CC1)OCC1(CO2)COC2(CCCCC2)OC1` the value was 0.
For `COc1ccc(Cn2nnnc2C(c2ccccc2Cl)N2CCN(C3CCCC3)CC2)cc1` (stereo not given), the manual score is -1 (active).
For `Cc1nnc(NC(=O)CCSc2ccccc2)s1` the value was 0; for `O=C(Nc1ccccc1)c1ccccc1NS(=O)(=O)c1ccc(Cl)s1`, -1 (active); for `O=C1c2ccsc2SCCN1Cc1c(Cl)cccc1Cl`, -1 (active).
For `Oc1oc(-c2cccc3ccccc23)nc1/C=N/c1nccs1` the value was 0.
For `Fc1ccc(/C=N/NC(=S)Nc2ccc(Cl)cc2)cc1F` the value was 0; for `CCCCc1ccc(NC(=S)Nc2cccnc2)cc1`, 1 (active).
For `CCc1ccc2c(c1)c(N=NC1=NC(=O)CS1)c(O)n2CC`, the manual score was 1 (active).
For `C=CCn1c(-c2cccs2)nc2ccccc21` the value was 0; for `Cc1ccc2c(c1)N(CC(=O)N(Cc1ccccn1)Cc1ccco1)C(=O)C(C(C)C)O2` (stereo not given), -0.5.
For `CC(C)CN(C(=O)COC(=O)Cc1n[nH]c(=O)c2ccccc12)C1CCS(=O)(=O)C1` (stereo not given) the value was 0.
For `COc1ccc(S(=O)(=O)N(CC(=O)N2CCN(c3ccccc3)CC2)c2ccccc2)cc1` the value was 0.
As to `O=C(Nc1cc(Cl)ccc1Oc1ccccc1)c1ccccc1F`, the manual score is 0.
For `Cc1ccc2nc(-c3ccc(O)cc3)c(Nc3ccc4c(c3)OCCO4)n2c1` the value was -1 (active); for `COc1cccc(NC(=O)CSc2nc(N)cc(N)n2)c1`, 0.
As to `O=C(CN1C(=O)/C(=C/c2ccccc2F)Oc2ccccc21)N1CCN(c2ccccn2)CC1`, the manual score was 0.
For `Fc1ccccc1NC(=S)NN(Cc1ccccc1)c1ccccc1` the value was -1 (active).
For the compound `Cc1ccc(C)n1-c1ccc(C(=O)NN)cc1`, the manual score was 0.
For `COc1ccc(C)cc1NC(=O)Nc1ccccc1` the value was 1 (active).
For `CCN1C(=O)/C(=C/c2ccc(C)s2)NC1=S` the value was 1 (active); for `O=C(Nc1nnc(-c2cccs2)o1)c1cccc(F)c1`, 1 (active).
For `Cc1ccc(-c2csc3ncnc(N4CCN(C(=O)c5ccccc5)CC4)c23)cc1` the value was -1 (active); for `CCCCCC/C(C)=C1/SC(=S)NC1=O`, 1 (active).
Turning to `Fc1cccc2sc(Nc3nc4cc5c(cc4s3)OCO5)nc12`, the manual score was 0.
For `Fc1cccc(-n2c(-c3ccco3)nc3nc4ccccc4nc32)c1`, the manual score was 0.
As to `CCCCN(C)S(=O)(=O)c1ccc(C(=O)Nc2nnc(-c3cccs3)o2)cc1`, the manual score was 1 (active).
For `O=C(c1ccco1)N1CCN(C(=O)c2cnn3c2NC(c2cccs2)CC3C(F)(F)F)CC1` (stereo not given) the value was 0; for `Cc1cccc(C)c1NC(=O)C(NC(=O)c1ccccn1)c1ccc([N+](=O)[O-])cc1` (stereo not given), 0; for `CN(C)S(=O)(=O)c1cccc(NC(=S)Nc2ccc(Cl)cc2Cl)c1`, 1 (active).
For `COc1ccc(Nc2nnc(Cc3ccccc3)c(=O)[nH]2)c(OC)c1` the value was 1 (active); for `O=C(N/N=C/c1ccc2cccc(OCc3ccccc3)c2n1)c1ccc(Br)cc1`, 0.5.
For `O=C(Nc1ccc2[nH]c(=S)sc2c1)c1ccccc1` the value was 1 (active).
With `OC(CN1C2=NCCCN2c2ccccc21)c1ccc(Br)cc1` (stereo not given), the manual score is -1 (active).
For `CCN(CC)CCN1C(=O)c2oc3ccccc3c(=O)c2C1c1ccc(F)cc1` (stereo not given) the value was 0; for `Clc1ccc(/C=N/Nc2nc(Cl)nc3ccccc23)cc1`, 0; for `COc1ccc(CN(CCC#N)C(=S)NC(=O)c2ccccc2)cc1`, 1 (active).
For `S=c1[nH]nc(-c2ccco2)n1/N=C/c1ccc(Br)s1` the value was 0; for `Cc1cccc(OCc2nnc(SCC(=O)N3CCc4ccccc43)n2C)c1`, 0.
Turning to `Cn1cccc1CNC1CCCC1`, the manual score is 0.
For `Cc1cccc(C(=O)NC(=S)NNC(=O)c2cccs2)c1`, the manual score is 1 (active).
For `Cc1ccc(-n2nc(-c3cccs3)cc2C(=O)NCC2CCCO2)c(C)c1` (stereo not given) the value was -1 (active); for `CC(C)CCn1c(S(=O)(=O)O)nc2ccccc21`, 0.
For `Fc1ccccc1/C=N/NC(=S)Nc1ccc(Cl)cc1Cl` the value was 0; for `O=S(=O)(Nc1cc(Sc2cccc3cccnc23)c(O)c2ccccc12)c1ccc(F)cc1`, 0; for `Cc1ccc(-c2nnn(CC(=O)NC3CC4CCC3C4)n2)cc1` (stereo not given), 1 (active).
For `CSc1ccccc1NC(=O)Nc1ccc(Cl)cc1` the value was 1 (active); for `CC(C)c1nc(N2CCOCC2)c(C#N)c2c1CCCC2`, 0; for `O=C(Nc1ccc(F)cc1)c1cccnc1N1CCOCC1`, 0.
Turning to `CC(=O)Nc1ccc(Oc2ncccn2)cc1`, the manual score was 0.
For `COC(=O)C(C)N(C(=O)c1cccc(Cl)c1)c1c(C)cccc1C` (stereo not given) the value was -1 (active); for `CCSc1ccccc1C(=O)Nc1cccnc1`, 0.
